For 40 compounds, growth results are on record in PubChem BioAssay (NCI).

The panel holds about 83,000 compounds, 20% with a hit somewhere; the sample as a whole holds those more often.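 Values shown are percent growth following 48 h exposure of cells in 96-well plates to a single concentration of compound; below 10 was considered active.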 Calls of active or inactive are those of the source.

This assay has as its system OVCAR-5 ovarian. Put plainly: NCI-60 one-dose screen, 48 h (100 = growth as untreated, 0 = no growth, -100 = all killed). To be noted: 10 µM unless noted. Here is the method:
Growth inhibition of the OVCAR-5 human tumor cell line is measured as a screen for anti-cancer activity. Cells are grown in 96 well plates and exposed to the test compound for 48 hours. Compounds are tested at a single concentration, which is 10^-5 M for most compounds. The reported endpoint is percent growth (GI% or GIPRCNT), where numbers from 0 - 100% represent growth inhibition, and numbers from -100% - 0 represent cell death. For example, a value of 40 represents 60% growth inhibition. A value of 0 means no net growth occurred over the course of the experiment. A value of -40 indicates 40% of cells at the beginning of the experiment died by the end of the experiment. A value of -100 means all cells are dead at the end of the experiment.
NCI-60 Human Tumor Cell Lines Screen was performed using the standard one-dose NCI protocol, which is described in more detail at https://dtp.cancer.gov/discovery_development/nci-60/default.htm.
Compounds with GIPRCNT values below 10 were considered active. Activity score was based on GIPRCNT using the following formula: […]
Score is 0 for GIPRCNT values of 100 or above, 50 for GIPRCNT values of 0, and 100 for GIPRCNT values of -100.
As for `O=C1Nc2ccccc2/C1=C\c1nc(-c2ccccc2)n2ccccc12`, the growth is 90.6% (inactive).

Turning to `COc1ccc(CC(C#N)c2cc3ccccc3[nH]2)cc1` (stereo not given), the growth is 94.1% (inactive).

`C=CCn1c(SCC(=O)Nc2ccc(C(=O)/C=C/c3cc4cc(OC)ccc4nc3Cl)cc2)nnc1-c1ccc(Br)cc1`: the growth was 99.2% (inactive).

On to `Cc1cccnc1NC(=S)Nc1ncccc1C`, for which the growth is 124% (inactive).

`CN1CCN(C(=O)c2ccc(NC(=O)Nc3ccc(-c4nc(N5CCOCC5)c5cccn5n4)cc3)cc2)CC1`: the growth was 0.331% (active).

As for `CCOC(=O)C(=Cc1cccc(Cl)c1)C(=O)OCC`, the growth is 13.9% (inactive).

Regarding `CCN(CC)c1nc(SCc2ccccc2Cl)ncc1C`, the growth is 119% (inactive).

For `CC(C)(C)n1cc(-c2ccnc(NCCNS(=O)(=O)c3cccc(F)c3)c2)c(-c2ccccc2)n1`, the growth is 105% (inactive).

Turning to `O=C(NCCCCNC(=O)OCc1ccc2c(Cl)cc(Cl)c(O)c2n1)OCc1ccc2c(Cl)cc(Cl)c(O)c2n1`, the growth was 38.6% (inactive).

On to `Nc1nc(=S)c2ncn(C3OC(COP(=O)(O)O)C(O)C3O)c2[nH]1` (stereo not given), for which the growth was 36.8% (inactive).

Regarding `CCN(C(=O)N1CCN(c2cc3c(cc2F)c(=O)c(C(=O)O)cn3C2CC2)CC1)c1nc(-c2ccc(Cl)cc2)cs1`, the growth is 24.5% (inactive).

Regarding `CCCCCC(=O)OCC(=O)O[C@@H]1C[C@]2(C(C)C)O[C@@]1(C)[C@@H]1CC[C@@H](C)[C@H]1[C@@H]2OC(=O)/C=C/c1ccccc1`, the growth was 112% (inactive).

For the compound `C/C(=N/O)c1ccc(F)cc1`, the growth is 80.1% (inactive).

For the compound `Cc1ccc(-c2cc(-c3ccc(Cl)cc3)nc(NC(=O)c3cccnc3)n2)cc1`, the growth was 102% (inactive).

Consider `COc1cc(/C=C/C(=O)c2cccc(Nc3nc(Nc4ccccc4)nc(Nc4ccccc4)n3)c2)cc(OC)c1OC`, for which the growth was 78.8% (inactive).

On to `CCc1n(Cc2ccc3ccccc3c2)cc[n+]1Cc1ccc2ccccc2c1`, for which the growth is 8.92% (active).

`O=C1COCCN1c1ccc(Nc2nc(Cl)nc(OCc3cn(Cc4ccccc4)nn3)n2)cc1`: the growth is 105% (inactive).

Regarding `CN(C)CCNc1nc2c3cc(Cl)ccc3nn2c2ccccc12`, the growth is 65.7% (inactive).

As for `O=C(Nc1ccc(NC(=O)c2cc(=O)[nH]c3ccccc23)cc1)Nc1cccc(C(F)(F)F)c1`, the growth is 84.3% (inactive).

With `CCOC(=O)c1cc2c(=O)oc3ccccc3c2oc1=O`, the growth is 100% (inactive).

Take `Cc1ccc(C(C(N)=O)C(C(N)=O)c2ccccc2)cc1` (stereo not given): the growth is 114% (inactive).

With `COc1ccc(-c2nc3c(c(-c4ccccc4)nn3-c3ccccc3)c(-c3ccc(N4CCN(C)CC4)cc3)c2C#N)cc1`, the growth is 104% (inactive).

Consider `COC(=O)c1cc(-c2ccccc2)[nH]c1N/N=C/c1c(Cl)cccc1Cl`, for which the growth is 21.9% (inactive).

As for `N#C/C(=C\c1ccc(Br)cc1)n1nnc2ccc(F)cc21`, the growth is 3.03% (active).

Take `Cn1c(-c2ccc(Br)cc2)c(O)c(=O)c2c(F)cccc21`: the growth was 63.8% (inactive).

In the case of `O=C(/C=C/c1cccs1)c1ccc(Cl)nc1`, the growth is 103% (inactive).

Take `COc1ccc2[nH]cc(-c3nc(-c4c[nH]c5ccncc45)cs3)c2c1`: the growth is 45.3% (inactive).

In the case of `CCCCNc1ccc(C#N)c(OCCN(CC)CC)c1`, the growth is 97.4% (inactive).

With `Cn1cc(-c2csc(-c3c[nH]c4ccc(Br)cc34)n2)c2cnccc21`, the growth was -95.7% (active).

Take `CCOC(=O)CSc1ncnc2c1c(-c1ccccc1)c(-c1ccccc1)n2-c1ccc(C)cc1`: the growth is 93.8% (inactive).

Turning to `COc1ccc2cc(-c3ccc(NC(C)=O)c(=O)o3)ccc2c1`, the growth was 95% (inactive).

Consider `C#Cc1ccc(NC(=O)c2ccc(/C=C/C(=O)c3nccn3C)cc2)cc1`, for which the growth was -61.6% (active).

As for `CCCCCCCCCCCCCCCCCCOc1ccccc1CC(=O)OCC[N+]1(C)CCCC1`, the growth is 37.3% (inactive).

With `Oc1c(Cl)cc(Cl)cc1/C=N/Nc1nnc(N/N=C/c2cc(Cl)cc(Cl)c2O)c2ccccc12`, the growth is 40.4% (inactive).

On to `C#CCOc1cccc(Nc2ncnc3ccc(NC(=O)CCl)cc23)c1`, for which the growth is -70.1% (active).

Take `CCn1c(=S)[nH]c2c(=O)n(C)c(=O)n(C)c21`: the growth was 104% (inactive).

For the compound `O=C(/C=C/c1ccccc1)c1cccc(OCCCOc2cccc(C(=O)/C=C/c3ccccc3)c2)c1`, the growth is 111% (inactive).

For `Cc1ccc(-c2nc3nc(-c4ccccc4)nc(N4CCNCC4)c3o2)cc1`, the growth is -89.8% (active).

`O=S(=O)(Nc1ccccc1)c1ccc(C2CC3(Cl)C(Cl)=C(Cl)C2(Cl)C3(Cl)Cl)cc1` (stereo not given): the growth was 60.1% (inactive).

Take `COc1cc(NC(C)CCCNC(C)C)c2ncccc2c1OC` (stereo not given): the growth was 91.4% (inactive).
